According to PubChem BioAssay AID1851 (National Center for Advancing Translational Sciences (NCATS), 2009):
Several values for one entry are separate records, joined by “and”; a condition that tells them apart may be missing. Identical values can stand only once. Among all 16,000 compounds or so, about 5,700 (36%) were called active. Roughly 24% stayed inconclusive and do not appear here. Some of the results follow. A number with no mark means an inactive call. Calls come from the whole dose curve; as a rule, active = well fitted curve in the direction sought with a large enough effect; inconclusive = small, poorly fitted or top-dose-only effect, or effect the other way; inactive = no such curve, though single readings can be large or run the other way.

What follows are molecules tested against Cytochrome P450 1A2 (Homo sapiens) (UniProt P05177) (assay: Cytochrome panel assay with activity outcomes). Details: recombinant CYP, pro-luciferin dealkylation, luminescence, p450-cyp1a2; series mostly up to 57.1 µM; activity, negative = inhibition: at the top concentration.
% is set by controls: 0 for no effect and ±100 for the full control effect.

Chain of Cytochrome P450 1A2 (Homo sapiens) (P05177 whole entry, looked up): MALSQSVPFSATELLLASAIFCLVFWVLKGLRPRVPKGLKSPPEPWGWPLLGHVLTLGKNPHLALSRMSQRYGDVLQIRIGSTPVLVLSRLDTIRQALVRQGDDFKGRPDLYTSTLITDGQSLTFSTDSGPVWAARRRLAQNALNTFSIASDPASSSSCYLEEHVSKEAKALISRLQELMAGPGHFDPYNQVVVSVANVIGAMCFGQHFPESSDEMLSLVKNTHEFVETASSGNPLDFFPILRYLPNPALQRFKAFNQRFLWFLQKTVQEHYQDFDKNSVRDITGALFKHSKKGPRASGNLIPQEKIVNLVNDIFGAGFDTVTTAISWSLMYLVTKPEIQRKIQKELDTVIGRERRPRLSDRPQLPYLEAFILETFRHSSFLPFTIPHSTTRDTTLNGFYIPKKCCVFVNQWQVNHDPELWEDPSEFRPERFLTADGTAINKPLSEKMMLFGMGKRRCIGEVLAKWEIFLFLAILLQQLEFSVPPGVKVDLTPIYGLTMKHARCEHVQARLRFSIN

SMILES	activity, negative = inhibition	AC50
CC(C)CN1CCC2(CC1)CCN(S(C)(=O)=O)CC2	-17.4%	–
NCCCN1CCN(c2ccccc2)CC1	-15.9% [at 11.4 µM]	–
CC(C)C(=O)CP(=O)(O)O	-6.25% [at 11.4 µM]	–
CCCN1CC[C@@H]2c3cc(O)ccc3CC[C@H]21	-9.66%	–
CN(N=O)C(=O)N[C@H]1C(O)OC(CO)[C@@H](O)[C@H]1O (stereo not given in full)	-13.1%	–
CN1[C@@H](C[C@@H](O)c2ccccc2)CCC[C@@H]1C[C@H](O)c1ccccc1	–	5.01 µM (active)
CC[C@@]1(O)C(=O)OCc2c1cc1n(c2=O)Cc2cc3ccccc3nc2-1	–	2.51 µM (active)
CC(=O)[C@]1(O)CC[C@@H]2[C@H]3C[C@@H](C)C4=CC(=O)CC[C@@]4(C)[C@H]3[C@@H](O)C[C@]21C	-1.99% [at 2.29 µM]	–
COc1ccc2c(c1)CN([C@H](C)[C@@H]1CC[C@@H]3[C@H]4CC[C@H]5C[C@@H](O)CC[C@@]5(C)[C@H]4CC[C@]31C)CO2	-17.9% [at 2.29 µM]	–
C/C(=N\OC(=O)NC(C)C)c1sc(-c2ccccc2)nc1C	–	2 µM (active)
c1ccc(C[N+]23CN4CN(CN(C4)C2)C3)cc1	-10.1% [at 2.29 µM]	–
NCCP(=O)(O)O	-12.9% [at 11.4 µM]	–
S=C(Nc1ccc(Cl)cc1)NC1CC2CCCC(C1)N2C1CCCC1 (stereo not given)	-2.97%	–
C[C@@]12CC(=O)[C@H]3[C@@H](CCC4=CC(=O)CC[C@]43C)[C@H]1CCC2=O	3.26% [at 25.6 µM]	–
CC(=O)OCC1=C(C(=O)O)N2C(=O)[C@@H](N)[C@@H]2SC1	-3.51% [at 25.6 µM]	–
c1ccc2c(c1)[I+]c1ccccc1-2	–	126 nM (active) and 20 nM (active)
COc1ccc(NC(=O)NC2CC3CCCC(C2)N3Cc2ccccc2)cc1 (stereo not given)	1.27%	–
NC[C@@H](Cc1ccccc1)P(=O)(O)O	-9.3% [at 11.4 µM]	–
C[N+](C)(C)[C@H](Cc1c[nH]c(=S)[nH]1)C(=O)O	-18.9% [at 11.4 µM]	–
O=c1[nH]c(=O)n(CCc2ccc(F)cc2)c(O)c1C=NCCCN1CCOCC1	-8.06%	–
Cc1cc(C)c(-n2c(O)c(C=NCCN3CCOCC3)c(=O)[nH]c2=O)c(C)c1	-0.0514%	–
COc1ccc2c(c1OC)CN1CCc3cc4c(cc3[C@H]1C2)OCO4	–	1.58 µM (active)
Oc1cccc2cccnc12	-20% [at 11.4 µM]	–

SMILES	activity, negative = inhibition	AC50
O=C1CN=C(c2cccs2)c2c(sc3c2CCCC3)N1	–	15.8 µM (active)
Cc1o[nH]c(=O)c1C[C@@H](N)C(=O)O	-5.8%	–
COC1(CS(=O)c2ccccc2)CCN(CCc2c[nH]c3ccc(F)cc23)CC1 (stereo not given)	-12.4%	–
O=[N+]([O-])c1ccc2nc(N3CCNCC3)ccc2c1	–	2 µM (active)
CCN(CC)c1ncnc2c1ncn2[C@@H]1O[C@@H](COP(=O)(O)OP(=O)(O)C(Br)(Br)P(=O)(O)O)[C@H](O)[C@@H]1O	2.91%	–
CN1CCC2(CC1)CCN(C(=O)Oc1ccccc1)CC2	0.724%	–
NC[C@H](O)c1cc(O)c(O)cc1F	-15.4%	–
CC[C@@H](CO)Nc1nc(NCc2ccccc2)c2ncn(C(C)C)c2n1	–	12.6 µM (active)
CCCN(CCC)C(=O)Cc1c(-c2ccc(Cl)cc2)nc2c(Cl)cc(Cl)cn12	-10.1%	–
CC[C@]1(c2cccc(O)c2)CCCCN(C)C1	-7.06% [at 25.6 µM]	–
CC(C)N[C@@H](C)Cc1ccc(I)cc1	–	10 µM (active)
Cn1c(O)c(C(c2ccccn2)c2c(O)n(C)c(=S)n(C)c2=O)c(=O)n(C)c1=S	3.65%	–
CCN(CC)c1ccc(/C=C2/C(=O)NC(=O)N(CC3CCCO3)C2=O)cc1 (stereo not given)	–	12.6 µM (active)
O=C(O)CP(=O)(O)c1ccc(Cl)cc1	-12.7%	–
Cn1cnc(CCN)c1	-2.55%	–
COc1ccc(C[C@H]2NC[C@H](O)[C@@H]2OC(C)=O)cc1	-31.9%	–
NC(=O)CN1C[C@@H](O)CC1=O	4.16%	–
COc1cc(C[C@H](C)N)c(OC)cc1I	–	6.31 µM (active) and 12.6 µM (active)
NS(=O)(=O)C[C-]1C=C[CH]([Sb-]([Cl])([Cl])([Cl])([Cl])[Cl])C=C1.c1ccncc1 (stereo not given)	-15.1% [at 11.4 µM]	–
CC[n+]1c(/C=C/N(C)c2ccccc2)sc2ccc(Cl)cc21	–	4.47 µM (active)
O=C1C2CCN(CC2)C1(CO)CO	-15.4% [at 11.4 µM]	–
CS(=O)(=O)Nc1ccc(Cc2noc(-c3ccc4[nH]cc(CCN)c4c3)n2)cc1	–	0.0316 µM (active)
